Experimental data reported in article PMC7819943, “Rice protein-binding microarrays: a tool to detect cis-acting elements near promoter regions in rice”.
Whole data set: some 68,000 sequences, median “fluorescence intensity (a.u.)” near 9,100, cut for the highest 2% near 16,000. Shown is part of a subset that was picked to be rich in the highest values.

biological target: OsWRKY34 (Oryza sativa, UniProt Q0JBA9 1-250); test: protein-binding microarray (RPBM); PBS, 2% BSA, 51.3 ng/ul salmon testes DNA, 50 uM zinc acetate, 200 nM TF, 25 C, 1 h; high values mean tight binding; settings: protein: recombinant; tags: N-terminal polyhistidine and DsRed monomer fusion (pET32a); label: CyDye5-dUTP incorporated in the synthesized complementary strand; 3' TTTTT single-stranded linker to array surface; dsDNA, one strand shown
Outline: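 Polyhistidine-tagged DsRed fusions of transcription factors, joined at the N-terminus, were expressed in E. coli BL21-CodonPlus and isolated on Ni–NTA. They were incubated at 200 nM for 1 h at 25 °C on a custom Agilent array, double-stranded and BSA-blocked, in PBS with 2% BSA, salmon testes DNA and 50 µM zinc acetate. The binding signal is per-feature fluorescence intensity (arbitrary units) read on an Axon 4000B scanner after washing.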

Sequence of OsWRKY34 (Q0JBA9 entry or part of it): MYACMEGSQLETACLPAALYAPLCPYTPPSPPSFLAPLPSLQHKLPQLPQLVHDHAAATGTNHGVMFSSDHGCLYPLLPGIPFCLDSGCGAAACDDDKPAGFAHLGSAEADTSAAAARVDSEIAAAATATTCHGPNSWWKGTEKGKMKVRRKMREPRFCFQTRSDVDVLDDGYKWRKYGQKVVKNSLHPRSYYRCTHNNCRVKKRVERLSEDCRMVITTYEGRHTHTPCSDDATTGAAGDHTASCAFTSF

| Sequence | binding signal |
| --- | --- |
| CTCCATCCGTTTTAAAATGTTTGACACCGTTGACTTTTTACGGAGTCACCTAGTGCAG | 27300 fluorescence intensity (a.u.) |
| ACCTGACTAGCAAGCAACAATCATGTAACTTTTCACCTTTCGGAGTCACCTAGTGCAG | 8070 fluorescence intensity (a.u.) |
| CCGTTTCAAAATGTTTGACACCGTTGACTTTTTAGTACGTCGGAGTCACCTAGTGCAG | 21100 fluorescence intensity (a.u.) |
| TAATGGGATGGGTGAAAAGTTATTGTTTTTGGTAGGCCTTCGGAGTCACCTAGTGCAG | 9640 fluorescence intensity (a.u.) |
| CAGTATCTTACTTCTCAGCTGCTCAATCATCAGCTGCCACCGGAGTCACCTAGTGCAG | 9310 fluorescence intensity (a.u.) |
| TTTCATGTTCGTGAAAATTATACATTTTATATGCGCCTTTCGGAGTCACCTAGTGCAG | 8720 fluorescence intensity (a.u.) |
| GGATACGGCACCTTTGCGAGCTGCGTCGACCGCTCCGCCGCGGAGTCACCTAGTGCAG | 9650 fluorescence intensity (a.u.) |
| GCGTTTTTGTCTCTCTGCTCTCTGCTGCTGCTGCTGGGTCCGGAGTCACCTAGTGCAG | 11300 fluorescence intensity (a.u.) |
| TTTTTCGCACGTTCTCTTTCGCCCTGTTTTTTTTGAAAGACGGAGTCACCTAGTGCAG | 13300 fluorescence intensity (a.u.) |
| CATTGTGCGCTCTGGAGAGGCTCCAAACCACCATTGTTCGCGGAGTCACCTAGTGCAG | 8090 fluorescence intensity (a.u.) |
| CTCATGTTTGACCATTCGTCTTATTTAAAAACTTTTGTGACGGAGTCACCTAGTGCAG | 8180 fluorescence intensity (a.u.) |
| AGACGAACAGTCAAATATGTGCTAAAAAGTCAACGGTGTCCGGAGTCACCTAGTGCAG | 17500 fluorescence intensity (a.u.) |
| CTGGCGAGCAGAGCAGGGGAGGGGAGGGGAGGGGATCCTGCGGAGTCACCTAGTGCAG | 15800 fluorescence intensity (a.u.) |
| CTATCAATTCGCTCTATTATGTCGCTCAATTCTCTCTCGCCGGAGTCACCTAGTGCAG | 8650 fluorescence intensity (a.u.) |
| AGTACACACCATTTGACATCCTGATTATGTATAGTAATTTCGGAGTCACCTAGTGCAG | 8350 fluorescence intensity (a.u.) |
| GACTTTTCACGTAACGTTTGACCATTTATCTTATTTATAACGGAGTCACCTAGTGCAG | 9970 fluorescence intensity (a.u.) |
| CCGCCGCCCACCTCATGCCTTGCGCGGTGCCCGTGAGAGACGGAGTCACCTAGTGCAG | 8250 fluorescence intensity (a.u.) |
| GAACGTCTGGACGTTGGAACACTCCATGTTTTTGTCTGATCGGAGTCACCTAGTGCAG | 8740 fluorescence intensity (a.u.) |
| CCAGTGGTGGAGTGGAGTGGTGGTGGGGAGACGTGAGGAGCGGAGTCACCTAGTGCAG | 8630 fluorescence intensity (a.u.) |
| CAGGTAATGGATTGATTGCAGGGTTGGGATTTGACCAGGTCGGAGTCACCTAGTGCAG | 11300 fluorescence intensity (a.u.) |
| TGTGGGTATGGGGATGATTTTGTACCCGTGATAGGTGTGGCGGAGTCACCTAGTGCAG | 13100 fluorescence intensity (a.u.) |
| GTTTCCATTTATCTGTTCGCAGTCAGTTCCAAGAAGTACCCGGAGTCACCTAGTGCAG | 8340 fluorescence intensity (a.u.) |
| CGCAGAACACGTTTCCCAAATCTTGTACTACTACGTACTACGGAGTCACCTAGTGCAG | 9170 fluorescence intensity (a.u.) |

| Sequence | binding signal |
| --- | --- |
| GTTGACTCGCACTTTTTGTAATTATGTGTTACATGGTTTCCGGAGTCACCTAGTGCAG | 8810 fluorescence intensity (a.u.) |
| CAGCCACCTCCTCCTCTTCTTCCCCAACTTTCTGCTTGATCGGAGTCACCTAGTGCAG | 9300 fluorescence intensity (a.u.) |
| TAAAACTAGTCATCCCTTCATTTTATATTATAAGTTGTTTCGGAGTCACCTAGTGCAG | 8290 fluorescence intensity (a.u.) |
| TAGTTTTCTCATGTTCATCAATTTAAATACCTAACAATACCGGAGTCACCTAGTGCAG | 8180 fluorescence intensity (a.u.) |
| CCCTCCCTGGCCGTCGTGCCCGCCGCTGCTCGCCTTCGGCCGGAGTCACCTAGTGCAG | 10100 fluorescence intensity (a.u.) |
| CGCCACCATCGCTGCGCCGCCATCGCCACCACCGCAGCCGCGGAGTCACCTAGTGCAG | 8840 fluorescence intensity (a.u.) |
| TATATTGTCTGTTTTCTCTTGAATCTTTCCTATCCAGTAGCGGAGTCACCTAGTGCAG | 8490 fluorescence intensity (a.u.) |
| TGACTTTTTAGCATATGTTTGACCGCTCGTCTTATTCAAACGGAGTCACCTAGTGCAG | 8220 fluorescence intensity (a.u.) |
| CCGTTGACATTTTATCTAACGTTTGACCATTCGTCTTATTCGGAGTCACCTAGTGCAG | 15900 fluorescence intensity (a.u.) |
| GAGGACTGGGGAGGGCGGGGAGAGGGGAGGGCGTCGCGTGCGGAGTCACCTAGTGCAG | 24500 fluorescence intensity (a.u.) |
| TTTAGATTTATTTTTTGTGACATAGGGAGTACTTTTTTTTCGGAGTCACCTAGTGCAG | 9200 fluorescence intensity (a.u.) |
| CTCGGGAGAGGGGAGGCGTAGATTCTTCTGTTGCTTCAGTCGGAGTCACCTAGTGCAG | 10300 fluorescence intensity (a.u.) |
| CCGTCGTGCTGCGCCCTTCAATTTGTTGGTCTCGCTCGCCCGGAGTCACCTAGTGCAG | 8490 fluorescence intensity (a.u.) |
| CGGTTGCTCCTTTGCCTAATCACTCAATTCCAGTAACTTTCGGAGTCACCTAGTGCAG | 8760 fluorescence intensity (a.u.) |
| GTGTATTCTACTTAGTAATTTACTTGGCTTGAATTTTTTTCGGAGTCACCTAGTGCAG | 28900 fluorescence intensity (a.u.) |
| GATGTACTGAACTGTTTTTTTTTTCGTTTTTAATTTCTAGCGGAGTCACCTAGTGCAG | 8550 fluorescence intensity (a.u.) |
| AAAGCCGTCGTATTGTCATCCGCCGCTCGCTGACTCATTCCGGAGTCACCTAGTGCAG | 8310 fluorescence intensity (a.u.) |
| ACTTTTTAAATATGTTTGACCGTTCGTCTTATTCAAAAACCGGAGTCACCTAGTGCAG | 9990 fluorescence intensity (a.u.) |
| TTCTTTTCGCTAGTGATGTCTAGCGTTTCTTTTGACAAATCGGAGTCACCTAGTGCAG | 8560 fluorescence intensity (a.u.) |
| GGTTTCGTTGGTGGGGTTTTTTCATGGTGGCTAGGGTTTTCGGAGTCACCTAGTGCAG | 51100 fluorescence intensity (a.u.) |
| GAACAGCTCAGCTCACCGCATCCTTTGACTTTTTAACCAGCGGAGTCACCTAGTGCAG | 18100 fluorescence intensity (a.u.) |
| GTGTTGTGGTTTACTGAATTGATGTTTGGCTTAAGTGATGCGGAGTCACCTAGTGCAG | 11800 fluorescence intensity (a.u.) |
